This passage reports growth results from PubChem BioAssay (NCI).

About 83,000 compounds went through this panel and 20% of them were active in at least one assay; those are over-represented in the sample as a whole.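 Results are percent growth after 48 hours of single-concentration exposure. 100 means growth as in untreated cells, lower positive values show inhibition; negative values down to -100 show cell death.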 Values without a mark were called inactive. Calls of active or inactive are those of the source. How the source made its calls: active means growth percent below 10; inactive means the rest.

Some test systems named below: HCT-15 colon; HT29 colon; SNB-75 CNS; SNB-19 CNS; U251 CNS; PC-3 prostate; SK-MEL-5 melanoma; UACC-62 melanoma; LOX IMVI melanoma; SK-MEL-28 melanoma.
What all share (experiment): NCI-60 one-dose screen, 48 h (100 = growth as untreated, 0 = no growth, -100 = all killed)
Common to all, as to conditions: 10 µM unless noted

Take `Cc1ccc(C2CC(c3cccs3)=NN2c2ccc(S(N)(=O)=O)cc2)s1` (stereo not given): the growth was 80.8% in the test with HCT-15 colon; 86.5% in the test on HT29 colon; 74.5% in the test with SNB-75 CNS; 84.8% in the test with SNB-19 CNS; 78.5% in the test on U251 CNS; 56.4% in the test with PC-3 prostate. Further, the growth in the test on SK-MEL-5 melanoma is 65.7%; in the test with UACC-62 melanoma, 44.1%; in the test on LOX IMVI melanoma, 104%; with SK-MEL-28 melanoma it was 64.9%.

For the compound `COCCCNCC(=O)Nc1c(C)cccc1C`, the growth in the test with HCT-15 colon is 108%; in the test on HT29 colon, 112%; with SNB-75 CNS, 115%; with SNB-19 CNS it was 110%; in the test on U251 CNS, 104%; in the test with PC-3 prostate, 102%. For the same compound, the growth in the test with SK-MEL-5 melanoma is 106%; in the test on UACC-62 melanoma, 110%; in the test with LOX IMVI melanoma, 101%; in the test with SK-MEL-28 melanoma, 122%.

On to `COc1cc(-c2csc(NC(=O)Nc3cccc(C(F)(F)F)c3)n2)cc(OC)c1OC`, for which the growth in the test with HCT-15 colon is 30.9%; with HT29 colon, 62.6%; in the test on SNB-75 CNS, 62.4%; in the test on SNB-19 CNS, 46.1%; with U251 CNS, 34.1%; with PC-3 prostate, 18.6%. Moreover, the growth is 28.7% with SK-MEL-5 melanoma, 40% in the test with UACC-62 melanoma, 62.3% with LOX IMVI melanoma and 72.8% in the test on SK-MEL-28 melanoma.

For `O=[N+]([O-])c1cccc([I+]c2ccccc2)c1`, the growth was 52.5% in the test on HCT-15 colon; 27.3% with HT29 colon; 46.9% in the test with SNB-75 CNS; 71.3% in the test with SNB-19 CNS; 52.1% in the test with U251 CNS; 59.1% in the test with PC-3 prostate. For the same compound, the growth in the test on SK-MEL-5 melanoma was -2.62% (active); in the test with UACC-62 melanoma, 52.2%; with LOX IMVI melanoma it was 36.2%; in the test on SK-MEL-28 melanoma, 61.5%.

As to `Nc1c(C(=O)c2ccc(Br)cc2)sc2nc3c(cc12)CCCC3`, the growth in the test with HCT-15 colon was 80.9%; in the test with HT29 colon, 96.6%; in the test on SNB-75 CNS, 101%; with SNB-19 CNS it was 97.3%; with U251 CNS, 89.6%; with PC-3 prostate, 85.4%. In addition, the growth was 92% with SK-MEL-5 melanoma, 93.9% in the test with UACC-62 melanoma, 112% in the test with LOX IMVI melanoma and 89% in the test with SK-MEL-28 melanoma.

For `Fc1cc(-c2nnc3sc(-c4ccc(Cl)cc4)nn23)c(Cl)cc1Cl`, the growth is 96.5% with HCT-15 colon; 90.6% with HT29 colon; 75.5% with SNB-75 CNS; 96.6% in the test on SNB-19 CNS; 91.7% in the test on U251 CNS; 102% in the test with PC-3 prostate. The growth was 85.6% in the test with SK-MEL-5 melanoma, 90.4% with UACC-62 melanoma, 91.7% in the test with LOX IMVI melanoma and 84.4% in the test with SK-MEL-28 melanoma.

On to `COc1cc(-c2nc(-c3nc4cc(C(=O)c5ccccc5)ccc4[nH]3)cc3c2[nH]c2ccccc23)cc(OC)c1OC`, for which the growth is 83.1% in the test with HCT-15 colon; 104% in the test with HT29 colon; 71.5% with SNB-75 CNS; 103% with SNB-19 CNS; 82% in the test with U251 CNS; 65.8% in the test with PC-3 prostate. Also, the growth with SK-MEL-5 melanoma is 75.2%; in the test with UACC-62 melanoma, 76%; in the test on LOX IMVI melanoma, 85.2%; in the test with SK-MEL-28 melanoma, 102%.

On to `CC(=O)[C@H]1CC[C@H]2[C@@H]3CC[C@H]4CC=CC[C@]4(C)[C@H]3CC[C@]12C`, for which the growth in the test on HCT-15 colon is 89.8%; in the test on HT29 colon, 79.4%; with SNB-75 CNS it was 74.1%; in the test with SNB-19 CNS, 98.1%; in the test with U251 CNS, 102%; in the test with PC-3 prostate, 58%. The growth is 98.8% in the test on SK-MEL-5 melanoma, 79.9% in the test with UACC-62 melanoma, 95.4% in the test with LOX IMVI melanoma and 89.1% in the test with SK-MEL-28 melanoma.

Regarding `OC(c1cc2c(Cl)cc(Cl)cc2c2cc(C(F)(F)F)ccc12)C1CCCCN1` (stereo not given), the growth with HCT-15 colon was -66.8% (active); in the test on HT29 colon it was -80.5% (active); with SNB-75 CNS, -91% (active); in the test with SNB-19 CNS it was -72.8% (active); with U251 CNS, -93% (active); in the test on PC-3 prostate, -84% (active). Also, the growth was 8.25% (active) in the test on SK-MEL-5 melanoma, -72.4% (active) in the test with UACC-62 melanoma, -66.2% (active) with LOX IMVI melanoma and -75.4% (active) with SK-MEL-28 melanoma.

Consider `CC1=NOCC(=O)N1`, for which the growth with HCT-15 colon is 102%; in the test on HT29 colon, 101%; with SNB-75 CNS, 85.3%; in the test on SNB-19 CNS it was 95.6%; in the test with U251 CNS, 94.7%; with PC-3 prostate, 95.2%. Also, the growth in the test with SK-MEL-5 melanoma is 99.7%; in the test on UACC-62 melanoma, 102%; with LOX IMVI melanoma, 89.1%; in the test with SK-MEL-28 melanoma it was 99.4%.

As to `COc1cc(Nc2ccnc3ccc(Br)cc23)cc(OC)c1OC`, the growth in the test on HCT-15 colon is 30.6%; in the test on HT29 colon, 14.2%; in the test on SNB-75 CNS, -4.34% (active); with SNB-19 CNS it was 32.9%; with U251 CNS, 18.6%; in the test on PC-3 prostate it was 26.7%. The growth in the test with SK-MEL-5 melanoma was 8.82% (active); in the test on UACC-62 melanoma, 30.4%; in the test with LOX IMVI melanoma, 32%; in the test on SK-MEL-28 melanoma, 58.3%.

As for `N#CC1=C(N)Oc2nc[nH]c(=O)c2C1c1cccs1` (stereo not given), the growth in the test on HCT-15 colon was 99.8%; with HT29 colon, 99%; in the test on SNB-75 CNS, 92.6%; in the test on SNB-19 CNS it was 104%; with U251 CNS it was 96.3%; with PC-3 prostate it was 97.9%. Moreover, the growth in the test on SK-MEL-5 melanoma is 102%; with UACC-62 melanoma, 104%; in the test on LOX IMVI melanoma it was 100%; in the test with SK-MEL-28 melanoma, 102%.

With `COc1ccccc1NC(=O)OCC12COCN1COC2`, the growth in the test with HCT-15 colon was 97.2%; in the test on HT29 colon it was 109%; with SNB-75 CNS it was 97.6%; in the test with SNB-19 CNS, 94.4%; in the test with U251 CNS, 91.1%; in the test on PC-3 prostate, 101%. Moreover, the growth is 99.5% with SK-MEL-5 melanoma, 99.7% in the test on UACC-62 melanoma, 107% in the test on LOX IMVI melanoma and 108% in the test on SK-MEL-28 melanoma.

For `Nc1cccc(S(=O)(=O)c2cccc(N)c2)c1`, the growth was 114% in the test with HCT-15 colon; 110% in the test with HT29 colon; 88.3% with SNB-75 CNS; 133% with SNB-19 CNS; 113% in the test with U251 CNS; 92% in the test on PC-3 prostate. Besides, the growth with SK-MEL-5 melanoma was 113%; in the test with UACC-62 melanoma, 102%; in the test on LOX IMVI melanoma, 104%; in the test on SK-MEL-28 melanoma it was 126%.
